According to PubChem BioAssay (NCI):
Values joined by “and” are separate entries in the source; they are usually repeats but may differ in a detail not shown here. Equal entries are not always repeated. About 79,000 compounds went through this panel and 15% of them were active in at least one assay; those are over-represented in the sample as a whole. Active and inactive are the calls of the source. Rule as the data show it: active = growth inhibition above about 70%; inactive = the rest.

Experiments:
[1] = NCI Yeast Anticancer Drug Screen. Data for the rad50 strain (AID 155);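 also: 0% = growth of vehicle-only cultures of the same strain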; settings: S. cerevisiae rad50 strain growth inhibition, stronger effect = higher value; at 50.0 µM unless noted
Summary of the method: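 Growth of the mutant yeast was measured after compound exposure and referenced to vehicle-treated cultures.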

[2] = NCI Yeast Anticancer Drug Screen. Data for the mec2-1 strain (AID 157); settings: S. cerevisiae mec2-1 strain, stronger effect = higher value; at 50.0 µM unless noted
Summary of the method: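 Compounds were applied to mec2-1 yeast cells. Their growth was then compared with that of vehicle-treated cultures to give growth inhibition.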

[3] = NCI Yeast Anticancer Drug Screen. Data for the sgs1 mgt1 strain (AID 161);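 also: 0% = growth of cultures given vehicle only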; settings: S. cerevisiae sgs1 mgt1 strain, stronger effect = higher value; at 50.0 µM unless noted
Summary of the method: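 Growth of a repair-deficient yeast mutant was monitored after compound treatment and expressed as inhibition relative to vehicle-treated cultures.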

[4] = NCI Yeast Anticancer Drug Screen. Data for the cln2 rad14 strain (AID 165);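 also: 0% = growth equal to vehicle treated cultures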; settings: S. cerevisiae cln2 rad14 strain, stronger effect = higher value; at 50.0 µM unless noted
Summary of the method: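 Strain: cln2 rad14 yeast, altered in cell cycle control and DNA damage repair. Read-out: growth inhibition vs vehicle.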

[5] = NCI Yeast Anticancer Drug Screen. Data for the bub3 strain (AID 167); settings: S. cerevisiae bub3 mutant strain, stronger effect = higher value; at 50.0 µM unless noted
Summary of the method: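 Whole-cell yeast assay. The mutant strain was incubated with compounds, and growth inhibition was determined by comparison with vehicle-treated cells.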

[6] = NCI Yeast Anticancer Drug Screen. Data for the mlh1 rad18 strain (AID 175); settings: S. cerevisiae mlh1 rad18 strain growth inhibition, stronger effect = higher value; at 50.0 µM unless noted
Summary of the method: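 A repair-deficient yeast strain is exposed to test compound, and growth is scored relative to vehicle-treated controls.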

Measured: growth inhibition

Cc1ccc(OS(=O)(=O)c2cccc(S(=O)(=O)Oc3ccc(C)cc3)c2)cc1
inactive: [1] 19.9% | [2] 3.35% | [3] 8.9% | [4] 7.7% | [5] 9.45% | [6] 6.15%

O=[N+]([O-])c1ccc2c(c1)S(=O)c1ccccc1-2 (centres undefined)
inactive: [1] -18.1% | [2] -3.65% | [3] -12.4% | [4] 1% | [5] -37.8% | [6] -4.8%

Cc1ccc(C(=O)O)cc1
inactive: [1] 2.95% | [2] -17% | [3] 0.65% | [4] -15.6% | [5] 8.85% | [6] -2.2%

CN(/C(=C/C(=O)c1ccccc1)C(=O)c1ccccc1)/C(=C/C(=O)c1ccccc1)C(=O)c1ccccc1
inactive: [1] -27.4% | [2] 3.2% | [3] -0.95% | [4] -5.25% | [5] -4.5% | [6] 26.8%

O=c1[nH]cnc2c1ncn2C1OC(CO)C(O)C1O (centres undefined)
inactive: [1] 8% and -14.7% | [2] 8.25% and -20.1% | [3] 0.45% and 12.8% | [4] -117% and 5% | [5] 15.4% and 21.7% | [6] 5.85% and 5.3%

NCC(=O)NC(Cc1c[nH]c2ccccc12)C(=O)O (centres undefined)
inactive: [1] 7.85% and -4.8% | [2] -4.65% and 1.4% | [3] 7.45% and -7.4% | [4] -0.8% and 13.8% | [5] 26.8% and -10% | [6] -0.75% and -5.4%

CSc1ncc(C(N)=O)c(N)n1
inactive: [1] -2.05% and 12% | [2] 3.5% and -12.9% | [3] -3.35% and -9.65% | [4] -38% and -12.4% | [5] -6.7% and -12.6% | [6] 2.45% and 13.2%

COC(=O)C1CC2(CCC1=O)Cc1ccccc1C2=O (centres undefined)
inactive: [1] -15.5% | [2] -3.45% | [3] 28.5% | [4] 1.3% | [5] -4.25% | [6] -16.4%

CCN(CC)c1ccc(C(c2ccc(N(CC)CC)cc2Cl)c2cccc3ccccc23)c(Cl)c1
inactive: [1] 24.8% | [2] 19.8% | [3] 30.3% | [4] 36.2% | [5] 22.4% | [6] 7.85%

COC(=O)C1(C)CCCC2(C)c3cc(OC)ccc3C(=O)CC12 (centres undefined)
inactive: [1] 24.4% | [2] 12.7% | [3] 28% | [4] 5.95% | [5] 19.6% | [6] 21.7%

O=[N+]([O-])c1nccn1CC1OC(n2ccnc2[N+](=O)[O-])C(O)C(O)C1O (centres undefined)
inactive: [1] 0.3% | [2] 2.6% | [3] -2.95% | [4] 5.9% | [5] 25.3% | [6] 6.25%

Cc1ccccc1C(=O)c1cccc2cccc(C(=O)c3ccccc3C)c12
inactive: [1] 13% | [2] 0.75% | [3] -10.8% | [4] 7.8% | [5] 10.8% | [6] 1.15%

CC1(C)N=C(N)N=C(N)N1c1ccc(N)cc1
inactive: [1] 1.7% | [2] -3.8% | [3] 2.75% | [4] -36.8% | [5] -21.4% | [6] 7.8%

CCCCCCCCOC(=O)NC1c2ccccc2Oc2c(C)cccc21 (centres undefined)
inactive: [1] 1.7% | [2] 5.9% | [3] 9.45% | [4] -30.1% | [5] -3.05% | [6] 12.9%

CCCCCCCCCCCCCCCCCCc1ccc(O)cc1O
inactive: [1] -2.05% | [2] -2.05% | [3] -15.9% | [4] 12.6% | [5] 1.75% | [6] -5.2%

Cc1cc(C)c(C(=O)c2cccc(C)c2C(=O)O)c(C)c1
inactive: [1] 4% | [2] -20.8% | [3] 7.85% | [4] 14.1% | [5] 9.85% | [6] 18%

OCCCC(O)CCC(O)CCC(O)CCCO (centres undefined)
inactive: [1] -4% | [2] -20.1% | [3] 9.15% | [4] 9.5% | [5] -22.8% | [6] 5.15%

CC1(C)OC2OC3C(O)C(=O)OC3C2O1 (centres undefined)
inactive: [1] -36.8% | [2] -16.9% | [3] -19.2% | [4] -20% | [5] -2.6% | [6] -7.1%

Nc1n[n+](-c2cccc([N+](=O)[O-])c2)no1
active: [5] 81.4%
inactive: [1] 32.4% | [2] 16.4% | [3] 69.5% | [4] 5.3% | [6] 32.5%

Oc1ccccc1/C=N/N1C(=S)N(C23CC4CC(CC(C4)C2)C3)C(=Nc2ccccc2)C1=Nc1ccccc1
inactive: [1] -8.55% | [2] -16.2% | [3] -23.2% | [4] 2.35% | [5] -3% | [6] -14.3%

CO/C(=N\N=C\c1ccc(Cl)cc1Cl)c1ccncc1
inactive: [1] -25.9% | [2] -40.4% | [3] -53% | [4] -23.4% | [5] -27.8% | [6] -54.6%

O=C(O)CSCC(=O)Nc1ccccc1Cl
inactive: [1] -11.6% | [2] -10.3% | [3] 14.6% | [4] 6.05% | [5] 4.3% | [6] -0.35%

S=c1nc[nH]c2c1ncn2Cc1ccco1
inactive: [1] 5.85% | [2] -12.9% | [3] -11.3% | [4] 0.55% | [5] -46.2% | [6] 5%

CN1C=C(C(N)=O)Cc2ccsc21
inactive: [1] 10.7% | [2] -10.8% | [3] -15.8% | [4] -8.95% | [5] -17.1% | [6] -18.5%

CCCCC(/C=C(\C(C)=O)C(=O)OCC)CC (centres undefined)
inactive: [1] -5.95% | [2] -39.1% | [3] -28.1% | [4] -10.5% | [5] -37% | [6] -40.6%

c1ccc(Cc2cncc(Cc3ccccc3)c2)cc1
inactive: [1] -22.5% | [2] 1.95% | [3] 6.85% | [4] -58.6% | [5] 55.5% | [6] 9.1%

CC1(c2ccccc2)C(=O)c2ccccc2-c2ccccc21 (centres undefined)
inactive: [1] 63.5% | [2] 48.4% | [3] 63.8% | [4] 3.45% | [5] 24.7% | [6] 24%

Oc1ccc(Br)cc1/C=N/N1CCN(/N=C/c2cc(Br)ccc2O)CC1
inactive: [1] 22.9% | [2] 6.2% | [3] 35.2% | [4] 14.9% | [5] 1.7% | [6] 25.1%

CCOC(=O)Nc1ccc(F)cc1C
inactive: [1] 14.8% | [2] 5.3% | [3] -7.55% | [4] -4% | [5] 7.3% | [6] -1%

CN(C)C(=S)/N=c1\ssc(=S)n1Cc1ccccn1
inactive: [1] 3.05% | [2] -11.9% | [3] 1.8% | [4] 22.1% | [5] -9.55% | [6] -10.9%

COc1ccc2c3c([nH]c2c1N)C(C)NCC3 (centres undefined)
inactive: [1] -11.4% | [2] -18.9% | [3] 4.2% | [4] 13.3% | [5] -18.3% | [6] 0.4%

Nc1cccc(OCCCCCOc2cccc(N)c2)c1
inactive: [1] -35.1% | [2] -40.3% | [3] -5.75% | [4] 6.6% | [5] -34.5% | [6] -20.4%

O=C(Nc1ccc(O)cc1)c1ccc([N+](=O)[O-])cc1
inactive: [1] -1.75% | [2] 6.6% | [3] 3.35% | [4] 0.05% | [5] 9.05% | [6] -2.2%

COC(=O)C1CCCCCCCCCCC12SCCCS2 (centres undefined)
inactive: [1] -32.5% | [2] -11.4% | [3] -17.5% | [4] 16.2% | [5] -5.7% | [6] -30%

C=C1N(C=O)C(C)(C)N(O)C1(C)C
inactive: [1] 16.7% | [2] 15.7% | [3] 15.6% | [4] 28.1% | [5] 12.2% | [6] 10.9%

CCN1C(=O)C(=O)C(c2ccccc2)(c2ccccc2)C1=O
inactive: [1] -6.3% | [2] -3.65% | [3] -4.65% | [4] -21.6% | [5] 2.9% | [6] 46.9%

COc1cc(Nc2cnc3cc(C(F)(F)F)ccc3n2)cc(OC)c1OC
inactive: [1] 16.9% | [2] 0.95% | [3] 21.9% | [4] 12.2% | [5] -14.1% | [6] -1.55%

Cc1cc(C)nc(NS(=O)(=O)c2ccc(NC(=O)c3ccc(Cl)c4c(Nc5ccc(S(=O)(=O)N=C(N)N)cc5)c5ccccc5nc34)cc2)n1
inactive: [1] 28% | [2] 27% | [3] 20.1% | [4] 29.7% | [5] 23.2% | [6] 31.4%

COc1cc(C(CC(=O)O)C(=O)O)c([N+](=O)[O-])cc1OC (centres undefined)
inactive: [1] -23.2% | [2] 1.1% | [3] 2.2% | [4] 0% | [5] 24.5% | [6] 7.4%
